Screening results (PubChem)
Hits are enriched below; roughly 6.7% of the tested compounds scored in any of these assays.
Pf Dd2 growth = P. falciparum Dd2 growth inhibition. SYBR Green, 72 h; hits give low values. activity change, % at 10 µM. 94,000 compounds, 2.3% hits. AID 1159554; in the data active = activity change below about -80%
C diff growth = C. difficile growth inhibition; Clostridium difficile clinical isolate growth, OD600, 24 h; hits give low values; growth activity, negative = inhibition, % at 16 µg/mL (by protocol); 86,000 compounds, 0.25% hits;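 active = mean growth activity at or below -80% and every replicate also at or below -80%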;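 note: 0% = DMSO wells and -100% = levofloxacin 16 µg/mL wells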
T cruzi growth = T. cruzi proliferation inhibition | T. cruzi beta-gal in NIH3T3, GalScreen luminescence, 90 h | inhibition, % at 8.34 µM | 77,000 compounds, 5.9% hits;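 active = mean inhibition above about 93%, with at least 55% of replicates each passing it, limit read from the data, passing the limit was not always enough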
Starred values were filed as active, the others as inactive; ! = not active in a repeat.

Results for CO[C@@H]1CN(C)C(=O)c2ccc(NC(=O)c3nc4ccccc4s3)cc2OC[C@H](C)N(Cc2ccncc2)C[C@@H]1C ?
Pf Dd2 growth: -95.9*

What do the screens show for `COc1ccc(NC(=O)Nc2ccc3c(c2)C(=O)N([C@H](C)CO)C[C@@H](C)[C@@H](CN(C)S(=O)(=O)c2cccs2)OCCCC[C@@H](C)O3)cc1`?
Pf Dd2 growth: -44.2; C diff growth: -8.9

Results for O=C(c1cccnc1)N1CC(=O)N2[C@H](C1)[C@@H](c1ccc(-c3cccnc3)cc1)[C@@H]2CO ?
Pf Dd2 growth: -87.2*; C diff growth: -6.0

What do the screens show for `COc1ccc(CN(C)C[C@@H]2OCCCC[C@@H](C)Oc3ccc(NC(=O)Nc4ccc(C(F)(F)F)cc4)cc3C(=O)N([C@@H](C)CO)C[C@H]2C)cc1`?
Pf Dd2 growth: -37.8; C diff growth: -34.9; T cruzi growth: 68.8

What do the screens show for `COc1ccc2c3c([nH]c2c1)[C@H](CO)N(Cc1ccc(Cl)cc1)CC31CCN(C(=O)CN(C)C)CC1`?
Pf Dd2 growth: inconclusive; C diff growth: 8.9

What do the screens show for `O=C(C[C@H]1C=C[C@H](NC(=O)NC2CCCC2)[C@@H](CO)O1)NCc1ccc(F)cc1`?
Pf Dd2 growth: 2.2; C diff growth: 3.7; T cruzi growth: 11.2

How did C/C=C/c1ccc2c(c1)[C@@H]1[C@@H](CCN1C(=O)C1CCCC1)[C@H](CO)N2 do in these assays?
Pf Dd2 growth: -79.6; C diff growth: 4.1

Results for O=C(c1ccncc1)N1CC(=O)N2[C@H](C1)[C@@H](c1ccc(-c3cccnc3)cc1)[C@@H]2CO ?
Pf Dd2 growth: -86.1*; C diff growth: -0.6

How did C[C@@H]1CN([C@H](C)CO)C(=O)c2cc(NS(=O)(=O)c3ccc(Cl)cc3)ccc2O[C@@H](C)CCCCO[C@@H]1CN(C)C(=O)c1ccccc1 do in these assays?
Pf Dd2 growth: -27.4; C diff growth: -9.0; T cruzi growth: -1.3

How did CC(=O)N(C)C[C@@H]1Oc2cc(C#CC3CC3)ccc2S(=O)(=O)N([C@@H](C)CO)C[C@H]1C do in these assays?
Pf Dd2 growth: -5.9; C diff growth: -6.0; T cruzi growth: 57.9

Results for C[C@@H]1CCCCO[C@H](CN(C)Cc2ccc(C(=O)O)cc2)[C@@H](C)CN([C@H](C)CO)C(=O)c2cc(NC(=O)C3CCCCC3)ccc2O1 ?
Pf Dd2 growth: 32.2; C diff growth: -9.2; T cruzi growth: 0.0

What do the screens show for `C[C@H]1CN([C@@H](C)CO)C(=O)c2cccc(NC(=O)C3CCOCC3)c2O[C@H]1CN(C)C(=O)NC1CCCCC1`?
Pf Dd2 growth: 24.4; C diff growth: 2.8; T cruzi growth: 53.3

How did COc1ccc(S(=O)(=O)Nc2cccc3c2O[C@H](CN(C)Cc2ccc(C(=O)Nc4ccccc4N)cc2)[C@H](C)CN([C@H](C)CO)C3=O)cc1 do in these assays?
Pf Dd2 growth: -87.4*; C diff growth: 10.5; T cruzi growth: 89.8

Results for Cc1ccc(S(=O)(=O)Nc2ccc3c(c2)C(=O)N([C@H](C)CO)C[C@H](C)[C@H](CN(C)C(=O)Nc2ccccc2)O3)cc1 ?
Pf Dd2 growth: 2.5; C diff growth: -4.8; T cruzi growth: 13.4

How did COc1cccc(S(=O)(=O)N(C)C[C@@H]2OCc3ccccc3-c3c(n(C)c4ccccc34)C(=O)N([C@@H](C)CO)C[C@@H]2C)c1 do in these assays?
Pf Dd2 growth: -85.5*; C diff growth: -6.7; T cruzi growth: 79.3

How did C[C@@H]1CN([C@@H](C)CO)C(=O)c2cccc(NC(=O)CCCCCC(=O)Nc3ccccc3N)c2O[C@@H]1CN(C)Cc1ccccc1 do in these assays?
Pf Dd2 growth: -87.1*; C diff growth: -7.2

How did O=C(C1CC1)N1C[C@@H]2N[C@H](C1)C2c1ccc(-c2ccccc2F)cc1 (stereo partly specified) do in these assays?
Pf Dd2 growth: -87.1*!; C diff growth: 1.0

Results for CCCN(C)C[C@@H]1OCCCC[C@@H](C)Oc2ccc(NS(=O)(=O)c3ccc(C)cc3)cc2C(=O)N([C@@H](C)CO)C[C@@H]1C ?
Pf Dd2 growth: -62.7; C diff growth: 13.7; T cruzi growth: 52.0

How did C[C@H](CO)N1C[C@H](C)[C@H](CN(C)Cc2ccc(Cl)c(Cl)c2)Oc2c(NC(=O)CCCCCC(=O)Nc3ccccc3N)cccc2C1=O do in these assays?
Pf Dd2 growth: -88.4*; C diff growth: 1.6

How did O=C(N[C@H]1CC[C@@H](CCNC(=O)C2CCOCC2)O[C@@H]1CO)c1ccccn1 do in these assays?
Pf Dd2 growth: 15.1; C diff growth: 0.9; T cruzi growth: 23.5

What do the screens show for `C[C@H](CO)N1C[C@H](C)[C@@H](CN(C)C(=O)c2ccccn2)Oc2ncc(C3=CCCCC3)cc2C1=O`?
Pf Dd2 growth: 18.4; C diff growth: -5.3; T cruzi growth: 54.5

What do the screens show for `C[C@@H]1CN([C@H](C)CO)C(=O)c2cc(C#Cc3ccccc3F)cnc2O[C@H]1CN(C)C(=O)c1ccc2c(c1)OCO2`?
Pf Dd2 growth: -86.3*; C diff growth: 5.8; T cruzi growth: 78.6

Results for C[C@@H]1CCCCO[C@H](CN(C)S(=O)(=O)c2ccc(Cl)cc2)[C@@H](C)CN([C@@H](C)CO)C(=O)c2cc(NS(=O)(=O)c3ccc(F)cc3)ccc2O1 ?
Pf Dd2 growth: -55.6; C diff growth: -0.2; T cruzi growth: 85.5

What do the screens show for `Cc1ccc(-c2cnc3c(c2)C(=O)N([C@@H](C)CO)C[C@H](C)[C@@H](CN(C)S(C)(=O)=O)O3)cc1`?
Pf Dd2 growth: 35.3; C diff growth: -6.1

What do the screens show for `C[C@@H]1CCCCO[C@@H](CN(C)S(=O)(=O)c2ccc(Cl)cc2)[C@@H](C)CN([C@@H](C)CO)C(=O)c2cc(NC(=O)Nc3ccc(C(F)(F)F)cc3)ccc2O1`?
Pf Dd2 growth: -83.4*; C diff growth: 26.5; T cruzi growth: 54.7

What do the screens show for `COc1ccc2c3c(n(C)c2c1)[C@H](CO)N(C(=O)Nc1ccc(F)cc1)CC31CCN(S(=O)(=O)c2cccs2)CC1`?
Pf Dd2 growth: -85.6*; C diff growth: -0.8

How did C[C@H](NC(=O)C[C@H]1CC[C@H]2[C@@H](COC[C@@H](O)CN2C(=O)Nc2cc(Cl)cc(Cl)c2)O1)c1ccccc1 do in these assays?
Pf Dd2 growth: 2.1; T cruzi growth: 40.3

What do the screens show for `CCC(=O)N1CC2(C1)CN(S(=O)(=O)c1ccccc1)[C@@H](CO)c1[nH]c3cc(OC)ccc3c12`?
Pf Dd2 growth: -92.9*; C diff growth: -9.5

How did C[C@@H]1CCCCO[C@@H](CN(C)C(=O)c2ccccc2)[C@H](C)CN([C@@H](C)CO)C(=O)c2cc(NS(=O)(=O)c3ccc(F)cc3)ccc2O1 do in these assays?
Pf Dd2 growth: 1.3; C diff growth: 6.9; T cruzi growth: 60.3

How did CCC(=O)Nc1ccc2c(c1)C(=O)N(C)[C@H]1CC[C@H](CC(=O)NCC3CC3)O[C@@H]1CO2 do in these assays?
Pf Dd2 growth: -0.7; C diff growth: -0.1; T cruzi growth: -13.8

How did NCC[C@H]1CC[C@@H](NC(=O)CCN2CCCCC2)[C@H](CO)O1 do in these assays?
Pf Dd2 growth: 27.6; C diff growth: -3.6

Results for COc1cccc(S(=O)(=O)Nc2ccc3c(c2)[C@@H]2C[C@H](CC(=O)NCc4ccc(Cl)cc4)O[C@@H](CO)[C@@H]2O3)c1 ?
Pf Dd2 growth: -82.1*; T cruzi growth: 66.4

How did CCC(=O)Nc1ccc2c(c1)C(=O)N(C)C[C@H](OC)[C@@H](C)CN(C(=O)CC1CC1)[C@H](C)CO2 do in these assays?
Pf Dd2 growth: 30.5; T cruzi growth: -41.1
